Screens deposited in PubChem BioAssay by Broad Institute.
In the library only some 2.3% were active in any assay of this set; here they are far more common.
SIRT5 inh = inhibitors of human sirtuin-5 desuccinylase; AID 652115; actives 1.1% (n = 330,000); Q9NXA8; Purified SirT5, succinyl-peptide AMC, trypsin-coupled fluorescence; inhibition, % at 15 µM; in the data active means inhibition above about 15%; inconclusive means no clear call, values can overlap the other calls
Rtt109 Vps75 = blocks Candida albicans Rtt109/Vps75 acetyltransferase activity; actives 0.16% (n = 330,000); inhibition, % at 34.9 µM; Q5AAJ8; purified Rtt109/Vps75, ThioGlo CoA-SH fluorescence, 4 h;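 active means inhibition of at least 50% in every replicate; inconclusive means best replicate reaches 50% inhibition but some replicates fall short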
PDI inh = inhibitors of human protein disulfide isomerase; PDI insulin aggregation turbidity, A650, 90 min; inhibition, % at 10 µM; actives 0.052% (n = 350,000); AID 588391;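 active means mean inhibition across replicates of 30% or more, whatever share of single replicates reach that level; inconclusive means mean inhibition below 30% while every single replicate reaches 30%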
Target sequence (P07237 whole entry, looked up): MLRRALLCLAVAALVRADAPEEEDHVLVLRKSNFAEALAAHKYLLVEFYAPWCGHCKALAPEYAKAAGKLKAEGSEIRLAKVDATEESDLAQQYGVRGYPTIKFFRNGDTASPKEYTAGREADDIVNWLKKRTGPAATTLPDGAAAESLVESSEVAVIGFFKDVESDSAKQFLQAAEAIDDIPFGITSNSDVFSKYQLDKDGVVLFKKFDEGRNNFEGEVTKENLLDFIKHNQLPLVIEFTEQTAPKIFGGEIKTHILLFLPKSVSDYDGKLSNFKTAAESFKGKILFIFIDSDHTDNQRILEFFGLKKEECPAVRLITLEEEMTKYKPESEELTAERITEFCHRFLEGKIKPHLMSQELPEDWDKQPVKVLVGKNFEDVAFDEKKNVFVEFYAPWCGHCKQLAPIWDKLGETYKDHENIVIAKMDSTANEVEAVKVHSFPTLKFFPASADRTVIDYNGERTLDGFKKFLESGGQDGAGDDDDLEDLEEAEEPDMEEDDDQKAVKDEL
ERp5 inh = ERp5 (human) disulfide isomerase inhibition; ERp5 insulin aggregation, absorbance 650 nm, 90 min; AID 651711; actives 0.05% (n = 350,000); Q15084; inhibition, % at 9.99 µM;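 active means mean replicate inhibition above about 25%, with every replicate also reaching it, limit read from the data, passing the limit was not always enough; inconclusive means only one of those two criteria met; inactive means neither criterion met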
DENV2 CPE rescue = protects cells from dengue virus 2 cytopathic effect. DENV2-infected cells, cytopathic effect rescue, plate reader. CPE inhibition, % at 9.99 µM. actives 1.7% (n = 350,000); in the data active means CPE inhibition above about 20%, passing the limit was not always enough; inconclusive means no clear call, values can overlap the other calls; tested in BHK-21 cells;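 further: 0% = median of neutral control wells and 100% = median of positive control wells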
Active calls of the source: *; ? = inconclusive; · = no result given; ! = not confirmed by another sample.

SMILES	SIRT5 inh	Rtt109 Vps75	PDI inh	ERp5 inh	DENV2 CPE rescue
CCC(=O)N(C)C[C@@H]1[C@@H](c2ccc(-c3ccccc3F)cc2)[C@H](CO)N1C(C)=O	22.0*	·	·	-2.4	17.1
COc1ccc(S(=O)(=O)Nc2ccc3c(c2)C(=O)N([C@H](C)CO)C[C@H](C)[C@@H](CN(C)C(=O)Nc2ccc(F)cc2)O3)cc1	2.8	·	·	-8.1	1.7
CC(C)C[C@@H](CNCC(=O)[C@H](CC(C)C)NC(=O)c1[nH]cnc1C(=O)N[C@@H](C)CN)NC(=O)c1nc[nH]c1C(=O)N[C@@H](CC(C)C)C(=O)O	0.6	6.5	3.6	0.4	-11.7
CC(Sc1nc(-c2ccc(F)cc2)cs1)C(=O)N1c2ccccc2CC1C (configuration not stated)	25.6*	8.3	1.2	1.4	-3.4
C[C@H]1CCCCO[C@H](CN(C)C(=O)c2ccccc2)[C@@H](C)CN([C@@H](C)CO)C(=O)c2cc(NC(=O)Nc3ccc(F)cc3)ccc2O1	3.4	·	·	-0.2	27.8*
C[C@H]1CN([C@@H](C)CO)C(=O)Cc2cc(NC(=O)Nc3ccccc3)ccc2O[C@H]1CN(C)Cc1ccc(C(F)(F)F)cc1	0.2	·	·	-1.6	-9.7
CCC(=O)N1CC2(C1)[C@H](c1ccccc1)[C@H](CO)N2S(=O)(=O)Cc1ccccc1	-2.6	·	·	1.2	-7.2
C[C@@H]1CN([C@@H](C)CO)C(=O)c2cc(NC(=O)Nc3cccc4ccccc34)ccc2O[C@H]1CN(C)CC1CCCCC1	0.1	·	·	-4.2	34.0*
O=C(c1ccccc1F)N1CC2(C1)[C@@H](c1ccccc1)[C@@H](CO)N2CC1CCOCC1	2.3	·	·	-5.5	7.2
C[C@H]1CN([C@@H](C)CO)C(=O)c2cc(NC(=O)NC3CCCCC3)ccc2O[C@H]1CN(C)CC1CCCCC1	-2.1	·	·	-3.2	-5.7
C[C@@H]1CN([C@@H](C)CO)C(=O)c2cccc(NS(=O)(=O)c3ccccc3)c2O[C@@H]1CN(C)CC1CCCCC1	1.0	·	·	0.2	24.4*
O=C1C(Cl)=C(Nc2ccccc2O)C(=O)N1c1ccccc1	·	1.0	-0.1	·	·
C[C@H](CO)N1C[C@H](C)[C@H](CN(C)Cc2ccc3c(c2)OCO3)OCCCC[C@H](C)Oc2ccc(NC(=O)NC3CCCCC3)cc2C1=O	0.3	·	·	-3.6	26.5*
O=C(c1ccccc1)N1CC2(C1)[C@@H](c1ccccc1)[C@@H](CO)N2CC1CC1	-2.8	·	·	-4.2	21.4*
O=C(CN1CCOCC1)N[C@H]1CC[C@@H](CCNC(=O)Nc2cc(F)ccc2F)O[C@@H]1CO	-0.6	·	·	10.9	-5.2
C/C=C/c1ccc([C@H]2[C@@H](CO)N(C(=O)NC(C)C)[C@H]2CN(C)C(=O)CC)cc1	-1.2	·	·	-1.9	-7.8
COc1ccc(S(=O)(=O)N(C)C[C@@H]2Oc3c(NS(=O)(=O)c4ccc(C)cc4)cccc3C(=O)N([C@H](C)CO)C[C@H]2C)cc1	0.3	·	·	-0.2	43.3*
O=C(C[C@@H]1C[C@@H]2c3cc(NC(=O)NC4CCCC4)ccc3O[C@@H]2[C@@H](CO)O1)NCc1ccc(-c2ccccc2)cc1	-0.7	·	·	3.4	3.9
CCCNC(=O)N1C[C@@H]2[C@H](c3ccccc31)[C@H](CO)N2C(=O)c1ccncc1	-0.1	·	·	0.1	24.6*
COc1cc(NC(=O)Cc2ccc([N+](=O)[O-])cc2)c(C(=O)O)cc1OC	19.5*	1.0	5.9	-6.5	2.6
CC(C)Cc1ccc(C(C)C(N)=Nc2ccc(O)cc2)cc1 (configuration not stated)	19.1*	0.7	2.1	1.2	-3.1
CC(C)CCCCCCCCc1cccc(O)c1C(=O)O	20.0*	·	·	-1.0	8.3
N#C[C@@H]1[C@H](c2ccc(-c3cccc(F)c3)cc2)[C@@H](CO)N1c1nc(-c2ccccc2)cs1	-1.0	·	·	1.3	-3.3
COc1cccc(NC(=O)Nc2ccc3c(c2)C(=O)N(C)C[C@H](OC)[C@@H](C)CN(CC2CC2)[C@H](C)CO3)c1	1.6	·	·	-1.4	2.0
C[C@H]1CN([C@@H](C)CO)C(=O)c2cc(NS(=O)(=O)c3ccc(F)cc3)ccc2O[C@@H]1CN(C)CC1CC1	3.5	·	·	-3.6	6.5
SMILES	SIRT5 inh	Rtt109 Vps75	PDI inh	ERp5 inh	DENV2 CPE rescue
CCNc1ccc(C(=O)Nc2ccc3nc(C)sc3c2)cc1[N+](=O)[O-]	0.1	-19.1	-7.8	2.5	33.4*
CO[C@H]1CN(C)C(=O)c2cc(NC(=O)NC3CCCCC3)ccc2OC[C@@H](C)N(C(C)=O)C[C@H]1C	1.3	·	·	-0.4	0.8
CC(=O)Nc1ccc(NC(=O)CSc2ncc(C(=O)Nc3ccc(F)cc3)c(=O)n2C)cc1	3.7	8.9	1.8	7.4	30.4*
O=C(C1CC1)N1[C@@H](CO)[C@@H](c2ccccc2)C12CN(Cc1cncnc1)C2	-2.1	·	·	-1.2	-0.5
C[C@H](CO)N1C[C@H](C)[C@H](CN(C)Cc2ccccc2)Oc2c(NS(=O)(=O)c3ccc(F)cc3)cccc2C1=O	0.6	·	·	5.7	104.5*
CO[C@@H]1CN(C)C(=O)c2ccc(NC(=O)c3cccc(F)c3)cc2OC[C@H](C)N(C(C)=O)C[C@H]1C	1.0	·	·	3.7	2.3
C[C@@H]1CN([C@@H](C)CO)C(=O)c2cc(C3=CCCC3)cnc2O[C@H]1CN(C)C(=O)Nc1ccc(C(F)(F)F)cc1	4.0	·	·	4.3	11.4
Cc1cc(C(=O)COc2ccc(C#N)cc2)c(C)n1-c1ccc2c(c1)OCO2	34.6*	-1.3	-7.0	-6.5	0.0
Cc1noc(C)c1NC(=O)N(C)C[C@H]1Oc2c(cccc2N(C)C)C(=O)N([C@@H](C)CO)C[C@@H]1C	7.3	·	·	2.5	24.5*
C[C@H]1CN([C@@H](C)CO)C(=O)c2cc(Br)cnc2O[C@H]1CN(C)C(=O)C1CCOCC1	-1.0	·	·	-4.7	23.6*
COc1ccc(/C=C/c2nnc(NC(=O)C(C)(C)C)s2)cc1	-1.1	6.5	-4.1	2.0	70.1*
CCN(C[C@H]1[C@@H](c2ccc(-c3ccccc3F)cc2)[C@@H](CO)N1C(C)=O)C(C)=O	22.1*	·	·	-4.1	4.7
CNC[C@H]1Oc2ccc(NC(=O)NC(C)C)cc2CC(=O)N([C@H](C)CO)C[C@@H]1C	-4.4	·	·	-1.8	-2.0
Nc1nc(SCC(=O)Nc2ccc([N+](=O)[O-])cc2)[nH]c(=O)c1NC(=O)c1ccc(Br)o1	1.6	-5.1	-5.2	1.8	20.3*
CCOC(=O)c1cc2ccc3ccccc3c2oc1=O	23.7*	-364.0	11.3	0.3	0.9
COCCCNC(=O)CNC(=O)c1nn(-c2ccc(OC)c(Cl)c2)c(=O)c2ccccc12	17.1*	-7.1	8.9	-3.3	2.9
C1CCC(C(CC2CCCCN2)C2CCCCC2)CC1 (configuration not stated)	-6.4	77.6*!	1.0	-6.8	12.3
C=CCNC(=S)N1CCC(C(=O)c2ccc(F)cc2)CC1	2.0	-13.8	0.2	-3.7	53.3*
O=C(COc1ccccc1)N/N=C/c1sc(=O)n(Cc2cccc(C(=O)O)c2)c1Cl	15.8*	12.9	5.0	7.5	·
